These results are taken from PubChem BioAssay AID651550 (National Center for Advancing Translational Sciences (NCATS), 2012).

The whole screen tested about 360,000 compounds, of which about 1,100 (0.31%) were called active. This is one part of a sample in which actives are shown more often than they occur. A number with no mark means an inactive call. Rule as the data show it: active = activity change below about -80%; inconclusive = mostly about -51% to -80%; inactive = weaker than that.
% is scaled to controls: 0 for no effect and ±100 for the full control effect.

For this assay, the target named is RAC-alpha serine/threonine-protein kinase (Homo sapiens) (UniProt P31749). As to the kind of experiment: HTS Assay for Inhibitors of Akt Phophorylation: Primary Screen. As to conditions: Neuro2A IGF-stimulated pAkt S473 HTRF, 20 min; at 50 µM, stronger effect = lower value. The text has this: The serine/threonine protein kinase Akt (protein kinase B) regulates various cellular processes, including cell survival, growth, proliferation, migration and differentiation. It has been well established that Akt is activated through two essential steps involving membrane translocation and phosphorylation. Cytosolic Akt is recruited to the plasma membrane via the interaction between the PH domain and membrane PIP3 produced by phosphoinositide-3 kinase (PI3K) upon growth factor receptor stimulation. The membrane-Akt interaction results in conformational changes of Akt, enabling its activation through phosphorylation at T308 in the kinase domain and at S473 in the C-terminal hydrophobic motif by PDK1 and mTOR-rictor complex (mTORC2), respectively. […] These findings indicate that S473 phosphorylation, as an important modulator of Akt activation, may be a valuable drug target for cell growth, survival, proliferation and differentiation. These inhibitors also may have significant therapeutic potential with fewer side effects, especially for the conditions involving hyperactive Akt signaling, such as cancer and Alzheimer's disease.
To this end, a miniaturized assay was developed to be screened against the Molecular Libraries Small Molecule Repository (MLSMR).
NIH Chemical Genomics Center [NCGC]
NIH Molecular Libraries Probe Centers Network [MLPCN]
Assay Submitter (PI): Hee-Yong Kim, National Institute on Alcohol Abuse and Alcoholism
3 uL of Neuro2A cell suspension in DMEM containing 0.5% FBS and […] antibiotics mix was plated in a white solid bottom tissue culture-treated 1536-well plate (Greiner Bio-One, Monroe, NC) at 4,500 cells per well and incubated overnight at 37 deg C. 23 nL/well of compound solutions in DMSO was added with Pintool transfer (Kalypsis, San Diego, CA) at single […] final concentration. Then, the cells were stimulated with 1.5 uL of IGF (6 nM final concentration) and incubated at 37 deg C for 20 min. The reaction was terminated by the addition of 1.5 uL blocking reagent mixed with lysis buffer (1:25 correspondingly) provided with HTRF(R) Phospho Akt (Ser473) kit (Cisbio US, Bedford, MA), with following incubation for 50 min at ambient temperature. The detection HTRF conjugates from the kit were prepared according to the protocol, pre-mixed 1:1 prior to dispensing, and 2 uL/well was added with BioRAPTR FRD dispenser (Beckman Coulter). The assay plates were incubated for 24 hours at ambient temperature, and the HTRF fluorescence was measured using Envision plate reader (PerkinElmer) with excitation at 330nm, emission at 615nm (Eu(3)-Cryptate donor signal) and 665nm (d2 acceptor signal). The ratio of […] was calculated for each well.
As for `COC(=O)[C@@]12C[C@@H](CC(=O)N3CCC(c4ccccc4)CC3)C(=O)N(Cc3ccccc3)C1=CCC(C)(C)C2`, the activity change result was “inactive”.
Regarding `CCN(CC)CCCN=C(N)N`, the activity change entry is “inactive”.
As for `CCCCOCCCNC(=O)C[C@@H]1C[C@@]2(C(=O)OCC)CCCC=C2N(CCC2=CCCCC2)C1=O`, the activity change entry was “inactive”.
The value for `COc1ccc(C(CNC(=O)CSc2ccccc2)N2CCOCC2)cc1` (stereo unspecified) was “inactive”; that for `COc1ccc(C(=O)NC2CCN(C(=O)Nc3ccc(F)cc3)CC2)cc1` was “inactive”.
The result for `COCCn1c(-c2ccc(OC)c(OC)c2)nc2ccccc21` reads -119% (active); that for `COc1ccc(C2/C(=C(/O)c3ccc(OC(C)C)cc3)C(=O)C(=O)N2CCCN2CCOCC2)cc1` (stereo unspecified), “inactive”.
The result for `Cc1ccc(S(=O)(=O)N(CC(=O)N2CCc3ccccc3C2)c2cccc(Cl)c2)cc1` reads “inactive”; that for `COc1ccc(C(O)C(O)(C(=O)OC(C)C)c2ccc(C)cc2)cc1` (stereo unspecified), “inactive”.
`CC1CCN(c2oc(-c3ccccc3F)nc2C#N)CC1`: the activity change result was “inactive”.
The value for `COc1ccc(N2c3ccccc3CN(Cc3ccccc3)[C@@H](C)[C@H]2Cc2ccc(-c3ccccc3)cc2)cc1` was “inactive”; that for `Cc1ccccc1NC(=O)CSC(=O)c1ccccc1` was “inactive”; that for `Cc1cccc(C(=O)Nc2ccc(C(=O)/C=C/c3cccs3)cc2)c1` was -121% (active).
Take `CC(C)N1C(=O)c2ccccc2NC(=O)C1C(=O)NCc1cccs1` (stereo unspecified): the activity change result is “inactive”.
For the molecule `COC(=O)C1(C(=O)OC)C[C@H](c2ccccc2)N(Cc2ccccc2OC)[C@@H]1c1ccccc1`, the activity change entry was “inactive”.
The result for `CC(C)(C)NC(=O)C(CCc1ccccc1)n1c(=O)c(-c2ccccc2)nc2ccccc21` (stereo unspecified) reads “inactive”.
Take `Cc1onc(-c2ccccc2)c1C(=O)N=C(N)c1ccc(Cl)cc1`: the activity change entry is “inactive”.
Regarding `CO[C@@H]1CN(C)C(=O)c2cc(NC(=O)C3CC3)ccc2OC[C@H](C)N(C(=O)CN2CCOCC2)C[C@@H]1C`, the activity change result was “inactive”.
The result for `NC(=NC(=O)c1ccccc1)N1CCOCC1` reads “inactive”; that for `COc1ccc(C(=O)C(OP(=O)(OC)OC)c2ccccc2OC)cc1` (stereo unspecified), “inactive”; that for `O=C1C=C(c2ccc(Cl)cc2)C(=O)N1Nc1ccccc1`, -112% (active).
The value for `NS(=O)(=O)c1ccc(CCNC(=O)NC2CCCCC2)cc1` was “inactive”; that for `COc1cccc(-c2ccc3c(c2)N(Cc2ccccc2OC)C(=O)C(C)S3)c1` (stereo unspecified) was “inactive”; that for `Cc1noc(COc2ccccc2OCc2onc(C)c2Cl)c1Cl` was -112% (active).
The value for `O=C(COC(=O)c1ccccc1O)NCc1ccco1` was “inactive”; that for `CC1(C(=O)NS(=O)(=O)c2cccc(F)c2)CCN1C(=O)Cc1cc(F)ccc1F` (stereo unspecified) was “inactive”.
Consider `Cc1ccccc1CN1C(=O)CSCC1(C)C(=O)Nc1c(C)cccc1C` (stereo unspecified), for which the activity change entry was “inactive”.
The result for `FC(F)(F)c1cc(-c2ccco2)nc(NCc2ccc(Cl)cc2)n1` reads -102% (active); that for `CCC(C)N(C(=O)CSc1ncnc2c1cnn2-c1ccccc1)C1CCS(=O)(=O)C1` (stereo unspecified), “inactive”.
The value for `CC(=O)Cc1nsc(NC(=O)c2csc3c2CCCC3)n1` was -104% (active); that for `Cc1ccc(C(=O)Nc2c(-c3ccccc3)[nH][nH]c2=O)cc1` was “inactive”; that for `CCOC(=O)CN(C(=O)CN1CCOCC1)c1ccc(Br)cc1` was 1.02%.
The result for `COc1ccc(N2C(=O)CCC(C(=O)N(C)C3CCCCC3)C2c2ccc(OC)c(OC)c2)cc1` (stereo unspecified) reads “inactive”.
Take `Cc1cc(C)cc(NC(=O)N2CCC(NC(=O)c3ccc(F)cc3)CC2)c1`: the activity change is -96.8% (active).
The result for `Cc1nnc(N/N=C/c2ccccn2)[nH]c1=O` reads “inactive”.
The result for `C=C1C(=O)OC2C1CCC(C)=CCCC1(C)OC21` (stereo unspecified) reads “inactive”; that for `O=C1C(=O)N(CCN2CCOCC2)C(c2ccccn2)/C1=C(/O)c1ccc(Cl)cc1` (stereo unspecified), -111% (active); that for `Cc1cccc(C(=O)OC(C)CN2CCCC2)c1` (stereo unspecified), “inactive”.
The result for `CCOC(=O)[C@]12CCCC=C1N(CCC1=CCCCC1)C(=O)[C@H](CC(=O)N1CCSCC1)C2` reads “inactive”.
With `Cc1cccc(C)c1NC(=O)C(c1cccc2ccccc12)n1c(=O)c(-c2ccco2)nc2ccccc21` (stereo unspecified), the activity change entry is “inactive”.
For the molecule `CCOC(=O)C1CCN(C(=O)C2CCN(S(=O)(=O)c3c(C)noc3C)CC2)CC1`, the activity change entry is “inactive”.
The result for `N#Cc1c(N)nc2c3c(sc(=N)c2c1N)NC(=O)CC3c1ccccc1Cl` (stereo unspecified) reads -87.7% (active).
The result for `Cc1cc(OCCOc2cccc3cccnc23)c(C)cc1Cl` reads “inactive”; that for `O=C(COC(=O)c1cc2c(s1)CCCC2)NCc1ccccc1Cl`, “inactive”.
The result for `CCOc1ccccc1NC(=O)CCS(=O)(=O)c1cccc2nsnc12` reads “inactive”; that for `Cc1ccc(C)c(NC(=O)COC(=O)c2nn(C)c(=O)c3ccccc23)c1`, “inactive”.
Regarding `Cc1cccc(C)c1NC(=O)CCS(=O)(=O)c1cccc2nsnc12`, the activity change is -101% (active).
For the molecule `C=CCNc1nnc(SCC(=O)N2CCCCC2)c2ccccc12`, the activity change is 4.07%.
The value for `FC(F)(F)c1cc(-c2cccs2)nc(NCc2ccco2)n1` was -2.47%; that for `COCCN1C(=O)c2oc3c(C)cc(C)cc3c(=O)c2C1c1cccc(O)c1` (stereo unspecified) was -117% (active).
The value for `COc1ccc(S(=O)(=O)N[C@@H]2C=C[C@@H](CC(=O)N3CCc4ccccc4C3)O[C@@H]2CO)cc1` was “inactive”.
